Compounds without any hit were thinned out: in the full panel of roughly 83,000, 20% have a hit.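 Treatment: one concentration, 48 hours, 96-well format. Scoring: percent growth, with anything below 10 considered active.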 Values without a mark were called inactive. Activity calls are given as the source filed them.

Some test systems named below: HT29 colon; SNB-75 CNS; SNB-19 CNS; U251 CNS; PC-3 prostate; SK-MEL-5 melanoma; UACC-62 melanoma; LOX IMVI melanoma; SK-MEL-28 melanoma; SK-MEL-2 melanoma; EKVX NSCLC; SN12C renal; UO-31 renal; TK-10 renal; ACHN renal; CAKI-1 renal; A498 renal; CCRF-CEM leukemia; MOLT-4 leukemia.
Common to all, as to assay: NCI-60 one-dose screen, 48 h (100 = growth as untreated, 0 = no growth, -100 = all killed)
Common to all, as to details: 10 µM unless noted

As to `CC1(C)CC[C@]2(CN)CC[C@]3(C)C(=CC[C@@H]4[C@@]5(C)CCCNC(C)(C)[C@@H]5CC[C@]43C)[C@H]2C1`, the growth in the assay with HT29 colon is 40.7%; with SNB-75 CNS, 99.1%; in the assay on SNB-19 CNS, 101%; in the assay on U251 CNS it was 89.4%; in the assay with PC-3 prostate, 87.6%; in the assay with SK-MEL-5 melanoma it was 98.8%. Besides, the growth in the assay on UACC-62 melanoma is 105%; with LOX IMVI melanoma it was 81.9%; with SK-MEL-28 melanoma, 103%; with SK-MEL-2 melanoma, 108%; in the assay on EKVX NSCLC, 96%; with SN12C renal, 99.5%. Also, the growth in the assay with UO-31 renal is 89%; in the assay with TK-10 renal, 111%; with ACHN renal, 109%; with CAKI-1 renal it was 93.2%; with A498 renal, 98%; in the assay with CCRF-CEM leukemia, 79.4%. In addition, the growth in the assay on MOLT-4 leukemia is 82.8%.

With `Nc1nc(N)c2c(n1)NC(c1ccc(Cl)cc1)CC(c1ccc(Nc3nc(NCCO)nc(N4CCOCC4)n3)cc1)=N2` (stereo not drawn), the growth in the assay with HT29 colon is 57.2%; in the assay on SNB-75 CNS it was 72.5%; with SNB-19 CNS, 87.4%; with U251 CNS, 59.5%; with PC-3 prostate, 64%; in the assay on SK-MEL-5 melanoma, 67.4%. Also, the growth in the assay on UACC-62 melanoma is 89.9%; in the assay with LOX IMVI melanoma it was 61.2%; in the assay with SK-MEL-28 melanoma it was 83.5%; in the assay on SK-MEL-2 melanoma it was 88.2%; in the assay on EKVX NSCLC it was 89.8%; in the assay on UO-31 renal, 84.4%. The growth with TK-10 renal was 103%; in the assay with ACHN renal, 93.7%; with CAKI-1 renal, 97.2%; with A498 renal, 90.6%; in the assay with CCRF-CEM leukemia, 48.2%; in the assay on MOLT-4 leukemia, 45.5%.

For `Cc1ccc(-c2nnc(SCc3ccc(O)c4ncccc34)o2)cc1`, the growth in the assay with HT29 colon is 79%; with SNB-75 CNS, 0.0889% (active); in the assay with SNB-19 CNS it was 11.1%; in the assay with U251 CNS, 7.11% (active); in the assay on PC-3 prostate it was 12.2%; in the assay with UACC-62 melanoma it was 2.61% (active). In addition, the growth was 4.71% (active) with LOX IMVI melanoma; 22.8% with SK-MEL-28 melanoma; 34.8% with SK-MEL-2 melanoma; 22.1% in the assay on EKVX NSCLC; 34.5% with SN12C renal; -12.8% (active) in the assay on UO-31 renal. For the same compound, the growth in the assay with TK-10 renal was 24.3%; with ACHN renal, 10.3%; in the assay with CAKI-1 renal, 24.8%; with A498 renal, 36.5%; in the assay on CCRF-CEM leukemia it was 12.3%; in the assay with MOLT-4 leukemia it was 10.8%.

`C#CC(=O)N(c1ccc(OC)cc1OC)C(C(=O)NCC(=O)OCC)c1cccs1` (stereo not drawn): the growth is -7.89% (active) with HT29 colon; -71% (active) in the assay with SNB-75 CNS; 77.1% with SNB-19 CNS; 5.16% (active) in the assay on U251 CNS; -13.2% (active) in the assay with PC-3 prostate; 99.3% with SK-MEL-5 melanoma. Moreover, the growth in the assay on UACC-62 melanoma was 82.6%; in the assay with LOX IMVI melanoma, -78.8% (active); with SK-MEL-28 melanoma, 92.4%; in the assay with SK-MEL-2 melanoma, 95%; with EKVX NSCLC, 36.4%; with SN12C renal, 44.9%. The growth in the assay with UO-31 renal is -79.9% (active); in the assay with TK-10 renal it was 105%; with ACHN renal, -90.2% (active); in the assay on CAKI-1 renal, -83.9% (active); in the assay on A498 renal, 57.2%; in the assay with CCRF-CEM leukemia it was -53.8% (active). Besides, in the assay with MOLT-4 leukemia, the growth was -22.2% (active).

As to `Nc1nc(Nc2ccccc2SSc2ccccc2Nc2nc(N)nc(-c3ccccc3)n2)nc(-c2ccccc2)n1`, the growth in the assay on HT29 colon was 111%; in the assay with SNB-75 CNS it was 55.7%; in the assay on SNB-19 CNS, 74.5%; in the assay with U251 CNS, -22.7% (active); with PC-3 prostate it was 42.9%; in the assay on SK-MEL-5 melanoma, 89.2%. In addition, the growth in the assay with UACC-62 melanoma is 76.3%; with LOX IMVI melanoma, -34.3% (active); in the assay on SK-MEL-28 melanoma it was 93.9%; with SK-MEL-2 melanoma, 106%; in the assay on EKVX NSCLC, 47.1%; with SN12C renal, 77.8%. For the same compound, the growth was -12.6% (active) with UO-31 renal; 101% in the assay on TK-10 renal; 55.8% in the assay with ACHN renal; 25.2% in the assay on CAKI-1 renal; 78.7% in the assay on A498 renal; 50.7% in the assay with MOLT-4 leukemia.

As for `C#CCn1cccc1CNc1ccc(OC)cc1`, the growth is -50.4% (active) with HT29 colon; -79.9% (active) with SNB-75 CNS; -90.1% (active) in the assay on SNB-19 CNS; -74.6% (active) in the assay on U251 CNS; -93.3% (active) with PC-3 prostate; -6.24% (active) in the assay on SK-MEL-5 melanoma. Moreover, the growth with UACC-62 melanoma is -91.7% (active); in the assay on LOX IMVI melanoma, -84.8% (active); in the assay on SK-MEL-28 melanoma, -48.9% (active); in the assay on SK-MEL-2 melanoma, -14.1% (active); in the assay on EKVX NSCLC it was -83% (active); with SN12C renal, -84.3% (active). The growth in the assay on UO-31 renal was -95.4% (active); in the assay with TK-10 renal, -77.7% (active); in the assay with ACHN renal, -95% (active); with CAKI-1 renal, -87.6% (active); with A498 renal, 53.8%; with CCRF-CEM leukemia, -43.6% (active). For the same compound, the growth in the assay on MOLT-4 leukemia was -29.5% (active).

For the compound `COC(=O)/C=C/c1c(C2(C)NC(=O)c3ccccc3N2)c(=O)oc2ccc(Cl)cc12` (stereo not drawn), the growth in the assay on HT29 colon was 96%; in the assay with SNB-75 CNS, 74%; in the assay on SNB-19 CNS it was 90.7%; in the assay with U251 CNS, 88%; in the assay on PC-3 prostate it was 89.2%; in the assay with UACC-62 melanoma, 75.4%. The growth was 97% in the assay on LOX IMVI melanoma; 97.6% with SK-MEL-28 melanoma; 93.7% in the assay on SK-MEL-2 melanoma; 88.3% with EKVX NSCLC; 87.9% in the assay with SN12C renal; 67.8% in the assay with UO-31 renal. For the same compound, the growth was 108% in the assay with TK-10 renal; 87.4% in the assay on ACHN renal; 78.2% in the assay with CAKI-1 renal; 59.3% in the assay on A498 renal; 101% with CCRF-CEM leukemia; 101% in the assay on MOLT-4 leukemia.

With `COc1ccccc1C(=O)Nc1cccc2c1C(=O)C(=O)C=C2`, the growth in the assay on HT29 colon is 62.5%; in the assay on SNB-75 CNS, 70%; with SNB-19 CNS, 106%; in the assay on U251 CNS it was 107%; in the assay with PC-3 prostate it was 89.8%; with SK-MEL-5 melanoma, 93.2%. The growth in the assay on UACC-62 melanoma is 105%; in the assay with LOX IMVI melanoma it was 63.1%; in the assay on SK-MEL-2 melanoma it was 109%; with EKVX NSCLC, 72.2%; with SN12C renal, 90.9%; in the assay with UO-31 renal, 59.2%. The growth with TK-10 renal is 116%; with ACHN renal, 101%; with CAKI-1 renal, 76.4%; with A498 renal it was 38.4%; with MOLT-4 leukemia it was 36.8%.

For the compound `CCCCCc1ccc(S(=O)(=O)Nc2cc(-c3csc(NC(=O)CN4CCN(C)CC4)n3)ccc2N2CCN(C)CC2)cc1`, the growth in the assay with HT29 colon was -25.3% (active); with SNB-75 CNS, 94.7%; with SNB-19 CNS it was 5.25% (active); with U251 CNS, -32.9% (active); with PC-3 prostate, 29.6%; with SK-MEL-5 melanoma it was -89.9% (active). The growth in the assay with UACC-62 melanoma was -78.4% (active); in the assay on LOX IMVI melanoma, -82.9% (active); with SK-MEL-28 melanoma, -87.3% (active); in the assay with SK-MEL-2 melanoma, 37.8%; in the assay with EKVX NSCLC, 55.8%; in the assay on UO-31 renal, -94.2% (active). For the same compound, the growth in the assay with TK-10 renal was 134%; in the assay with ACHN renal it was 0.622% (active); with CAKI-1 renal, -19.8% (active); in the assay on A498 renal, 73.1%; with CCRF-CEM leukemia it was 0.815% (active); in the assay on MOLT-4 leukemia it was -18.4% (active).

Regarding `NC(N)=Nc1ccc(Oc2cccc(Oc3ccc(Cl)c(C(F)(F)F)c3)c2)cn1`, the growth in the assay on HT29 colon is -68.4% (active); in the assay on SNB-75 CNS, 73.3%; with SNB-19 CNS it was -84.5% (active); in the assay on U251 CNS, -82.2% (active); in the assay on PC-3 prostate, -93.8% (active); in the assay with SK-MEL-5 melanoma, 14.3%. In addition, the growth in the assay with UACC-62 melanoma is -77.5% (active); in the assay with LOX IMVI melanoma it was -88.6% (active); in the assay with SK-MEL-28 melanoma, -29.4% (active); in the assay with SK-MEL-2 melanoma, -36.3% (active); in the assay on EKVX NSCLC, -7.2% (active); with SN12C renal, -86.6% (active). Further, the growth in the assay with UO-31 renal was 49.7%; in the assay on TK-10 renal, -27.1% (active); with ACHN renal it was -99.7% (active); with CAKI-1 renal, 9.01% (active); with A498 renal, 15.1%; with CCRF-CEM leukemia, -29.8% (active). The growth with MOLT-4 leukemia was -48.7% (active).
